An excerpt weighted towards active compounds, which were near 12% of everything screened.
SARS PLpro yeast – blocks SARS-CoV papain-like protease in a yeast assay; Potency, µM (doses to about 32.9 µM), most hits filed as activators; 330,000 compounds, 0.19% hits; S. cerevisiae expressing SARS-CoV PLpro, growth rescue; calls by dose curve; further: nearly all actives have a fitted effect of over 55% in size
AMA1-RON2 inh – AMA1-RON2 (P. falciparum) interaction inhibition; AlphaScreen AMA1-biotinylated RON2 peptide binding; Potency, µM (doses to about 58.2 µM), actives largely listed as inhibitors; 360,000 compounds, 0.2% hits; further: nearly all actives have a fitted effect of over 45% in size
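AMA1 (3D7) with his tag at 25 nM final met compounds first, then biotinylated RON2 peptide at 25 nM; detection used donor plus acceptor beads, 10 µg/mL apiece, read by AlphaScreen after 30 min at room temperature.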
Pf growth 48h – inhibits P. falciparum growth in the first generation, 48 h; P. falciparum luciferase growth in erythrocytes, 48 h; Potency, µM (highest dose often 28.7 µM), actives largely listed as inhibitors; 310,000 compounds, 5.9% hits; AID 504832
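Read-out is firefly luciferase luminescence from an integrated reporter in P. falciparum, so falling signal marks reduced parasite growth. Infected erythrocytes were at 2% hematocrit and 0.1% parasitemia (final) in Albumax-supplemented RPMI 1640.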
NS1 inh – inhibitors of influenza NS1 protein function; Potency, µM (highest dose often 46.1 µM); 270,000 compounds, 0.4% hits; calls by dose curve; further: actives are rising curves; nearly all actives have a fitted effect of over 50% in size
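A cell-based growth assay was used: compounds that relieve NS1-induced slow growth of budding yeast raise OD600. Assay medium was yeast nitrogen base with ammonium sulphate and -URA supplement, pH 6.0, with 2% galactose.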
Pf growth 96h – inhibits malaria parasite growth, 96 h | P. falciparum luciferase reporter growth, 96 h | Potency, µM (titrated, usually from 28.7 µM), actives largely listed as inhibitors | 320,000 compounds, 6.9% hits
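P. falciparum expressing integrated firefly luciferase grown in erythrocytes (2% hematocrit, 0.05% parasitemia final) with compounds for 96 hours at 37 C, 5% CO2. Growth inhibition read as loss of luminescence after adding luciferase detection reagent.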
HCV inhibitor – inhibitors of hepatitis C virus infection; Huh7.5.1 HCVcc-Cre infection, luciferase reporter, 44 h; Potency, µM (doses to about 41.8 µM), actives largely listed as inhibitors; 340,000 compounds, 3.4% hits; AID 651820
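1,000 cells/well; 4 h culture; + compound; + HCVcc-Cre (~0.5 moi); 44 h; luciferase substrate, RT 15 min; read 15 sec.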
NS1 inh valid – influenza NS1 function inhibition validation; shares compounds with NS1 inh; influenza NS1 function cell assay, 15-point titration; activity change, negative = inhibition, % at 32.9 µM; 1,400 tested, under 10 active; AID 492980; calls by dose curve
PR8 titer – influenza NS1 inhibitors: inhibition of influenza A/PR/8/34 replication. shares compounds with NS1 inh. MDCK infected influenza A/PR/8/34, virus titer TCID50; stronger effect = lower value. virus titer (log TCID50), log10 TCID50 at 5 µM. 95 compounds, 30% hits. AID 504647; call rule not given here
Each line names hits and unclear results; the compound was inactive in the other large screens (follow-up assays come after a bar, where shown). Unless noted, the call rests on the fitted dose curve; in most records, active means well fitted curve in the direction sought with a large enough effect; inconclusive means small, poorly fitted or top-dose-only effect, or another doubt; inactive means no such curve, though single readings can be large; an effect the other way counts as inactive or inconclusive.

C1=C[C@H]2CCCN3CC[C@@H]([C@@H]2[C@]32CO2)[C@H]1CCOCc1ccccc1	none (no result: SARS PLpro yeast, Pf growth 48h, NS1 inh, Pf growth 96h, HCV inhibitor)
Cn1nc(-c2ccccc2)c(C#N)c1Sc1cccc(Cl)c1	Pf growth 48h inconclusive, NS1 inh inconclusive, Pf growth 96h 10.4µM | NS1 inh valid inactive
Cc1nc2ccccc2c(=O)n1NC(=O)c1cccc([N+](=O)[O-])c1	Pf growth 96h inconclusive (no result: NS1 inh)
Cc1ccc(NC(=O)CCC(=O)N/N=C/c2coc3ccccc3c2=O)cc1	NS1 inh 5.62µM | NS1 inh valid inactive
C/C(CC(=O)N(C(C)C)C(C)C)=N\NC(=O)COc1ccc(Br)cc1Br	NS1 inh 11.2µM | NS1 inh valid inconclusive
CCOC(=O)Nc1ccc2c(c1)N(C(=O)CCN(C)C)c1ccccc1CC2	none
CC(=O)c1ccc(NC(=O)C[n+]2ccccc2)cc1	Pf growth 96h inconclusive
Cn1c(N)c(C(=O)NCc2ccccc2)sc1=S	none
Cc1c(C)c2ccc(OC(C)C(=O)N3C[C@H]4C[C@@H](C3)c3cccc(=O)n3C4)c(C)c2oc1=O (stereo partly specified)	Pf growth 96h inconclusive
C[C@@H](C(=O)NCc1ccc(S(C)(=O)=O)cc1)[C@H]1C[C@]1(C)[C@H](NC(=O)OCc1ccccc1)c1ccccc1	Pf growth 96h inconclusive
CCOC(=O)c1ccc(S(=O)(=O)NC2CCC(C)CC2)cc1 (stereo unspecified)	HCV inhibitor inconclusive (no result: NS1 inh)
CCOC(=O)[C@H]1[C@H]2COc3ccc(C)cc3[C@@H]2N2C(=O)c3ccc(C)cc3NC(=O)[C@@]12C	Pf growth 48h inconclusive, Pf growth 96h inconclusive (no result: NS1 inh)
Cc1nc2ccccc2c(=O)n1/N=C/c1ccc(O)cc1O	none
CCOc1cc(N2CCOCC2)c(OCC)cc1NC(=O)Cc1cccc2ccccc12	NS1 inh 12.6µM, Pf growth 96h inconclusive, HCV inhibitor 14.1µM (no result: Pf growth 48h) | NS1 inh valid inactive
CCCCc1ccc(NC(=S)NCc2ccccc2OC)cc1	Pf growth 48h inconclusive
Cc1nc2ccc(S(=O)(=O)Nc3cccc(-c4nc5cccnc5s4)c3)cc2s1	NS1 inh 11.2µM | NS1 inh valid inactive
COc1ccc(Cc2nnc(NC(=O)Nc3ccccc3F)s2)cc1	none
Cc1cccc2c1NC(=O)C2=Nc1ccc(Cl)cc1	Pf growth 96h inconclusive
COC(=O)C(NC(=O)c1ccc(F)cc1)(Nc1ncc(S(=O)(=O)c2ccc([N+](=O)[O-])cc2)s1)C(F)(F)F (stereo unspecified)	Pf growth 48h inconclusive, NS1 inh 7.94µM, Pf growth 96h 13.1µM, HCV inhibitor inconclusive | NS1 inh valid inactive
Cc1cc2nc(CCN(Cc3cccnc3)C(=S)Nc3ccc(F)cc3)[nH]c2cc1C	Pf growth 48h inconclusive, Pf growth 96h inconclusive
CNc1c(NS(=O)(=O)c2ccc(C3CCCCC3)cc2)c(=O)oc2ccccc12	none
O=C(OCC(=O)N1CCN(c2ccccc2)CC1)c1ccc[n+]([O-])c1	none
Cc1c(Cl)cccc1NC(=O)CSc1nncn1-c1ccccn1	NS1 inh inconclusive | NS1 inh valid inactive | PR8 titer inactive
Cc1[nH]c2ccccc2c1C(=O)COC(=O)c1ccc2c(=O)n3c(nc2c1)CCC3	Pf growth 48h inconclusive
COc1ccc(S(=O)(=O)N2CCOCC2)cc1NC(=O)COC(=O)c1ccc([N+](=O)[O-])s1	none (no result: Pf growth 48h, NS1 inh, Pf growth 96h)
O=C(CSc1nnnn1Cc1ccccc1)c1ccc(F)cc1	NS1 inh 7.94µM | NS1 inh valid inactive
NC(=S)Nn1c(CCC(=O)O)ccc1-c1ccccc1	Pf growth 96h inconclusive
COC(=O)Cc1cc(=O)n(-c2ccccc2)[nH]1	NS1 inh 8.91µM | NS1 inh valid inactive
O=S(=O)(c1ccc(S(=O)(=O)N2CCCC2)cc1)N1CCCCCC1	none
COc1ccc(S(=O)(=O)N(C)C)cc1NC(=O)CCNC(=O)c1ccco1	none
COc1ccc2c(c1)OC[C@H]1[C@H]2N2C(=O)c3cc(C)ccc3NC(=O)[C@@]2(C)[C@H]1c1ccccc1	HCV inhibitor inconclusive (no result: Pf growth 48h, NS1 inh, Pf growth 96h)
O=C(NCc1ccc2[nH]c3c(c2c1)CCCC3)c1ccc(S(=O)(=O)N2CCCCC2)cc1	Pf growth 48h inconclusive, NS1 inh 5.01µM, Pf growth 96h 10.4µM, HCV inhibitor inconclusive | NS1 inh valid inactive
COc1ccccc1NS(=O)(=O)c1cc(NC(=O)c2cc(F)c(F)c(F)c2F)ccc1N1CCOCC1	HCV inhibitor inconclusive (no result: Pf growth 48h, NS1 inh, Pf growth 96h)
Cc1ccc(-c2ccc(CCC(=O)O)n2CC(=O)O)cc1	NS1 inh 11.2µM | NS1 inh valid inactive
C#CCOc1ccc(/C=C2/C(=O)NN(c3ccc(F)cc3)C2=O)cc1OC	NS1 inh 3.55µM, Pf growth 96h inconclusive (no result: Pf growth 48h) | NS1 inh valid inactive
CCOc1cc2[nH]c(=O)n(CC3CCC(C(=O)NCCCOC)CC3)c(=O)c2cc1OCC (stereo unspecified)	NS1 inh 8.91µM | NS1 inh valid inactive
Cc1cc(-c2ccc(NC(=O)[C@@H]3CCCC[C@@H]3C(=O)O)c(C)c2)ccc1NC(=O)[C@@H]1CCCC[C@@H]1C(=O)O	NS1 inh 3.98µM | NS1 inh valid inconclusive
CCN(CC)C(=O)CSc1nnc(-c2ccccc2)n1N	NS1 inh 6.31µM | NS1 inh valid inactive
COc1ccccc1NC(=O)CC(=O)CSc1nnc(-c2ccc(C)cc2)n1-c1ccccc1	NS1 inh 14.1µM | NS1 inh valid inactive
O=C(Cn1cnc([N+](=O)[O-])n1)NCc1ccccc1	NS1 inh 3.55µM | NS1 inh valid inactive
Cc1ccc(S(=O)(=O)Nc2ccc3nc(C)sc3c2)c(C)c1	Pf growth 96h inconclusive, HCV inhibitor inconclusive (no result: NS1 inh)
COc1ccc(N2CCN(C(=O)c3ccc(NS(=O)(=O)c4ccccc4)cc3)CC2)cc1	Pf growth 48h inconclusive, NS1 inh 12.6µM | NS1 inh valid inactive
